In all, about 5,500 compounds went through this assay and about 2,000 (36%) were called active. Inconclusive results (about 18%) are left out. Cut-off read from the data, not from the text of the source: active = normalized growth mostly below about 0.91 (no sharp cut-off); inconclusive = no clear call, values can overlap the other calls; inactive = mostly above about 0.92. The list shows a part of the results.
Assay: chemical genetic growth profiling, strain panel (AID 1159580);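 note: tested at 20 µM; growth read once vehicle control cultures reached saturation at 30 °C; 1 = growth at the plate median or of vehicle wells; lower values mean less growth of the strain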
Conditions: S. cerevisiae deletion strains, growth OD

Measured: normalized growth

O=C(O)C1CC(=O)N(Cc2ccccc2Cl)C1 (stereo not drawn)
inactive: locus YAL013W, strain DEP1, active compounds read low 1.01 | locus YBR229C, strain ROT2, active compounds read low 1 | locus YCL061C, strain MRC1, active compounds read low 1.02 | locus YDL101C, strain DUN1, active compounds read low 0.994 | locus YDL134C, strain PPH21, active compounds read low 1.01 | locus YDR150W, strain NUM1, active compounds read low 0.947 | locus YEL061C, strain CIN8, active compounds read low 1.03 | locus YGR078C, strain PAC10, active compounds read low 1.01 | locus YHR030C, strain SLT2, active compounds read low 1.15 | locus YHR087W, strain rtc3, active compounds read low 1.01 | locus YJR043C, strain POL32, active compounds read low 0.966 | locus YJR075W, strain HOC1, active compounds read low 1 | locus YLR039C, strain RIC1, active compounds read low 1.04 | locus YLR058C, strain SHM2 (second series), active compounds read low 1 | locus YLR085C, strain ARP6, active compounds read low 1.04 | locus YLR262C, strain YPT6, active compounds read low 1.01 | locus YML094W, strain GIM5, active compounds read low 1.04 | locus YMR219W, strain ESC1, active compounds read low 1.01 | locus YMR263W, strain SAP30, active compounds read low 1.01 | locus YMR307W, strain GAS1, active compounds read low 1.02 | locus YNL153C, strain GIM3, active compounds read low 0.992 | locus YNL298W, strain CLA4 (second series), active compounds read low 1.07 | locus YNL322C, strain KRE1, active compounds read low 1.01 | locus YNR030W, strain Alg12, active compounds read low 1.03 | locus YOL006C, strain TOP1, active compounds read low 1.08 | locus YPL055C, strain LGE1, active compounds read low 0.931 | locus YPL241C, strain CIN2, active compounds read low 1.11 | locus YPR135W, strain CTF4, active compounds read low 1.06

Source: PubChem BioAssay AID1159580 (chemical genetic matrix, 2015)
